# High-throughput results (PubChem BioAssay)
# ALOX12 inh: inhibitors of human 12S-lipoxygenase ALOX12; Potency, µM (highest dose often 108 µM), most hits filed as inhibitors; AID 1671190; purified 12hLO, xylenol orange hydroperoxide absorbance; 580,000 tested, 1.1% active; P18054
# Target sequence (P18054 whole entry, looked up): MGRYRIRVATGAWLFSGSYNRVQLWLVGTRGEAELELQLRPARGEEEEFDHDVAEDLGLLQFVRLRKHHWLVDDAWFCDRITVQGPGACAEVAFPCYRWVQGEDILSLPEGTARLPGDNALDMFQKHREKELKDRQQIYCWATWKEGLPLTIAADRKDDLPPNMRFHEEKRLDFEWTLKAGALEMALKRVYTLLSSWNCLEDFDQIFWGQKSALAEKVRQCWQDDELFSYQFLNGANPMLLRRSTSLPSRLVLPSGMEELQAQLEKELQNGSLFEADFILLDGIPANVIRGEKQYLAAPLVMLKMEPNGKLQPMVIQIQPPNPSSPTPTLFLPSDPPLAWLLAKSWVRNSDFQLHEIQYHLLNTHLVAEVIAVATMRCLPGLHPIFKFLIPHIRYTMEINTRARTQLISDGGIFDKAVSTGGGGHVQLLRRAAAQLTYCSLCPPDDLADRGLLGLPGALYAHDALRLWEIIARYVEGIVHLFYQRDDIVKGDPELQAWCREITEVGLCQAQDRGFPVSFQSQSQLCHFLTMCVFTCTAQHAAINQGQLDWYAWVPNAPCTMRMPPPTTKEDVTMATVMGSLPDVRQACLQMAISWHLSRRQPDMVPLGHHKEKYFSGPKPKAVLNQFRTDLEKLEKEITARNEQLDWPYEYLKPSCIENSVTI
#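 Hydroperoxide product was detected by ferrous iron/xylenol orange as the 573 to 405 nm absorbance ratio. Arachidonic acid at 40 uM (final) was turned over for 30 min at room temperature by 150 nM human 12hLO, pH 7.0 Hepes buffer, after 15 min compound preincubation.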
# HT1080 IDH1KD tx: HT-1080 IDH1 knockdown cell toxicity (counter line); HT-1080 IDH1 knockdown viability, ATP luminescence, 48 h; Potency, µM (titrated, usually from 46.1 µM), hits mostly cytotoxic; 360,000 tested, 2% active; AID 686971
#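 After a 2 h attachment period, IDH1KD HT-1080 cells took pin-transferred compound for 48 h at 37 °C; ATP-based luminescence after 10 min room-temperature reagent incubation reported viability.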
# TDP1 cell noCPT: qHTS for Inhibitors of human tyrosyl-DNA phosphodiesterase 1 (TDP1): qHTS in cells in absence of CPT; DT40 Tdp1-/- hTDP1 cells, no CPT, ATP luminescence, 48 h; Potency, µM (series often up to 46.2 µM), usual class: inhibitors; 420,000 tested, 15% active; AID 686978, 2013; also: nearly all actives have a fitted effect of over 55% in size
#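 Growth of hTDP1-complemented DT40 Tdp1-knockout cells is measured by ATP luminescence after at least 48 hr compound exposure at 37 °C, with DMSO substituting for the 20 nM CPT used in the parallel screen.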
# DT40 TDP1 CPT: DT40-hTDP1 cell growth loss with CPT | chicken DT40 Tdp1-/-;hTDP1 cells + 20 nM CPT, ATP luminescence, 48 h | Potency, µM (titrated, usually from 46.2 µM), usual class: inhibitors | 420,000 tested, 12% active; also: nearly all actives have a fitted effect of over 55% in size
#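 Chicken DT40 Tdp1-/- cells stably complemented with human TDP1 were seeded at 400 cells/well in medium containing 20 nM camptothecin, exposed to pin-transferred compounds, and grown at 37 °C for at least 48 hr. Viability was read as ATP luminescence.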
# HT1080-NT tox: kills 2HG-producing HT-1080-NT fibrosarcoma cells. HT-1080-NT fibrosarcoma viability, CellTiter-Glo ATP luminescence, 48 h. Potency, µM (top dose mostly 46.1 µM), actives largely listed as cytotoxic. 360,000 tested, 1.6% active;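 also: NT is the 2HG producing partner of a matched IDH1 knockdown line; nearly all actives have a fitted effect of over 55% in size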
#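 Viability of the 2HG-overproducing fibrosarcoma line after 48 hours of compound exposure at 37 degrees C was determined by luminescence with CellTiter-Glo, and concentration-effect curves were then fitted and categorized.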
# IL-1B inflam inh: blocks inflammasome-driven IL-1 beta release; THP-1 LPS/ATP IL-1B secretion, AlphaLISA, 16 h; hits give low values; activity change, % at 57.5 µM; 360,000 tested, 4.7% active; AID 743279; in the data active = activity change below about -50%; inconclusive = mostly about -30% to -49%
#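 Secreted IL-1B measured by AlphaLISA bead assay after 16 h compound exposure of THP-1 cells; compounds (final up to 57.5 uM) added 1 h before LPS (250 ng/mL) and ATP (1.25 mM) stimulation; lower signal means less secretion.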
# Hits are given with their value; – = inactive; ? = inconclusive; · = no result given; [ ] = remark or other dose. The entries come from a sample that favours hits as a whole. Unless noted, calls follow the shape of the dose curve; as a rule, active = well fitted curve in the direction sought with a large enough effect; inconclusive = small, poorly fitted or top-dose-only effect, or another doubt; inactive = no such curve, though single readings can be large; an effect the other way counts as inactive or inconclusive.
SMILES,ALOX12 inh,HT1080 IDH1KD tx,TDP1 cell noCPT,DT40 TDP1 CPT,HT1080-NT tox,IL-1B inflam inh
CCCCn1c(=O)n(CC(=O)Nc2ccc(C)cc2)c(=O)c2c1ncn2Cc1ccco1,–,·,·,·,·,·
COc1cc2c(C=O)c3c4c(cc(OC)c(OC)c4c2cc1OC)CCN3C,·,·,12µM,12µM,·,·
CCN1CCN(CC2COc3ccccc3O2)CC1 (centres undefined),?,–,–,–,–,–
O=C(NCc1ccncc1)C1CCN(C(=O)c2ncn3c2COC(c2ccc(F)cc2)C3)CC1 (centres undefined),–,·,·,·,·,·
Cc1ccc2c(c1)cc(CN(Cc1cccnc1)C(=O)c1ccccc1)c1nnnn12,–,–,–,–,–,–
Cc1cc(OCC(=O)NNC(=O)c2cnccn2)cc(C)c1Cl,–,?,5.8µM,10µM,?,–
Cc1noc(C)c1[S+](=O)([O-])N1CCC2OCCN(Cc3ccccc3)C(=O)C2C1 (centres undefined),100µM,·,·,·,·,·
O=C(C[N+]12CCCc3cccc(c31)CCC2)c1ccc2ccc3cccc4ccc1c2c34,·,·,5.01µM,6.31µM,·,·
O=C(Oc1c(-c2ccccc2)c(=O)n2c3c(cccc13)CC2)c1ccc(Cl)cc1,–,–,21µM,–,–,–
C[C@]12c3[nH]c4cc(-c5ccco5)ccc4c3CCN1C(=O)[C@@H](CC(=O)NCCC1=CCCCC1)C[C@@H]2C(=O)N1CCOCC1,·,–,21µM,16µM,–,–
COc1ccc(OC)c(NC(=O)Nc2cccc(-c3ccc(N4CCCCC4)nn3)c2)c1,–,·,·,·,·,·
COc1ccccc1Oc1nc2ccccn2c(=O)c1/C=C(\C#N)C(=O)Nc1c(C)n(C)n(-c2ccccc2)c1=O,–,–,–,–,–,·
CCN(CC)C(=O)c1cccc(NC(=O)c2cccc3cccnc23)c1,–,·,·,·,·,·
CC(C)(C)S(=O)N1Cc2cc(C(=O)NCc3ccc(Oc4ccccc4)cc3)nc(-c3cccc(-c4cc5ccccc5o4)c3)c2[C@H]1CCO (some centres undefined),?,18µM,23µM,?,18µM,-52
CCC(C)(c1nnnn1-c1c(C)cccc1C)N(N=O)c1cccc(C(F)(F)F)c1 (centres undefined),–,–,20.6µM,25.9µM,–,–
CC(C)(C)Cc1c(-c2ccc(C#N)cc2)nc2ccc(Cl)cn12,?,–,16.4µM,?,–,–
CSc1ncccc1C(=O)NC1CC(C)(C)Cc2c1cnn2-c1ccccc1C (centres undefined),–,–,?,23.1µM,–,–
CC(=O)Nc1ccccc1-c1nc2ccccc2n(C(C)C(=O)Nc2ccccc2C(F)(F)F)c1=O (centres undefined),–,·,?,–,·,·
CCc1nc2c(OCc3ccc(F)c(F)c3)cccn2c1N(C)C(=O)C1CC1,?,–,?,20.6µM,–,–
CSc1nccc(-c2nn(-c3ccc(C)cc3)ccc2=O)n1,–,8.2µM,5.8µM,7.31µM,?,–
COc1cccc(OCC(=O)N2CCC3(CC2)CC(=O)c2ccccc2O3)c1,–,–,?,?,–,–
Cc1cccc(NC(=O)NCc2ccc3c(c2)cc(C)n3C)c1,?,–,–,?,–,–
CC(=O)c1cn(CCOc2ccc(F)cc2)c2ccccc12,–,?,?,15µM,?,–
O=C(Nc1nc2ccccc2[nH]1)c1ccccc1F,–,5.8µM,12µM,?,4.6µM,–
N=C1/C(=C/c2ccc(-c3cccc(C(=O)O)c3)o2)C(=O)N=C2SC=C(c3ccccc3)N12,28µM,–,–,?,–,–
SMILES,ALOX12 inh,HT1080 IDH1KD tx,TDP1 cell noCPT,DT40 TDP1 CPT,HT1080-NT tox,IL-1B inflam inh
CN(Cc1ccccc1)S(=O)(=O)c1ccc(NC(=S)NC(=O)C2CCCC2)cc1,?,8.91µM,4.61µM,5.17µM,7.08µM,–
O=C(CN1C2CCCC1CC(NC(=O)c1ccco1)C2)Nc1ccccc1C(F)(F)F (centres undefined),–,–,23µM,23µM,–,–
O=C(COc1ccc(Cl)cc1Br)N1CCN(S(=O)(=O)c2ccccc2)CC1,–,–,?,?,–,?
CCCCCc1cc(=O)oc2c(C(CCN3CCCC(C)C3)c3ccc4c(c3)OCO4)c(OC)cc(OC)c12 (centres undefined),?,–,?,?,–,-54
Cc1cc(N/N=C/c2ccc(F)cc2)nc(NCc2ccccc2)n1,–,16µM,12µM,8.2µM,18µM,-96
COc1ccc(CN2CCCCCC2)cc1Br,1µM,–,–,–,–,–
COc1cccc(NC(=O)c2cc3c(=O)n(C)c4ccccc4c3n2C)c1,–,·,–,?,·,·
Cc1cccc(NCc2cc(Cl)ccc2O)n1,–,–[9.24 µM],–,–,?,-79
CCN1CCN(CCNC(=O)C2CCCN(c3nc4cccnc4s3)C2)CC1 (centres undefined),–,·,·,·,·,·
CN1CCN(c2ccccc2NC(=O)c2ccc(-c3ccc(Br)cc3)o2)CC1,·,2.6µM,3.3µM,3.3µM,?,–
N#Cc1cnn(-c2ccc([N+](=O)[O-])cc2[N+](=O)[O-])c1N,–,–,18µM,13µM,–,–
CCOc1ccc(CNS(=O)(=O)c2ccc(-c3coc(C)n3)cc2)cc1,–,·,18µM,?,·,·
O=S(=O)(c1cnc(Cl)c(Br)c1)N1CCc2ccccc21,–,?,?,16µM,21µM,-103
CCOc1ccc(-c2cc(C(=O)NCCOC)[nH]n2)c(C)c1,?,–,–,–,–,–
COC(=O)c1c(C)oc2ccc(N(C(=O)c3ccncc3)S(=O)(=O)c3ccc(Br)cc3)cc12,–,·,3.7µM,8.2µM,·,·
O=C(Nc1cc(C(F)(F)F)ccc1Cl)c1nn(-c2cccc(Cl)c2)ccc1=O,–,·,·,·,·,·
O=C(CCl)N1CCN(S(=O)(=O)Cc2ccccc2)CC1,–,?,4.61µM,18.4µM,?,-99.6
COc1ccc(-c2nc(C)ncc2-c2ccc(Cl)cc2)c(O)c1,–,–,–,15µM,–,–
O=C(c1ccc(Cl)cc1Cl)N1CCN(c2cc(-c3cccs3)[nH]n2)CC1,–,·,·,·,·,·
O=C(NC1CCN(c2nnc3ccccn23)CC1)c1ccc(Cl)s1,–,·,·,·,·,·
CCOC(=O)C(NC(=O)c1ccccc1)(Nc1ccccc1OC)C(F)(F)F (centres undefined),–,·,·,·,·,·
Cc1cccc(CN2C[C@@H](C(=O)O)C[C@H](C(=O)N3CCN(C)CC3)C2)n1,–,·,·,·,·,·
O=C(NCCn1nc(-c2ccccc2)ccc1=O)c1ccc(Br)cc1,–,·,·,·,·,·
COc1ccc(-c2nc(Cn3c(SCc4ccc(F)cc4)nc4ccncc43)c(C)o2)cc1OC,–,?,20.6µM,?,23.1µM,–
CCCOc1ccccc1C1CC(=O)NC2=C1C(=O)CCC2 (centres undefined),–,8.2µM,4.11µM,4.11µM,11.6µM,–
COc1ccc(-c2cn[nH]c2-c2ccc(OC)cc2O)cc1,–,?,?,?,?,-84
O=C(NCCc1ccc(Cl)cc1)Nc1ccc(F)cc1,–,–,?,?,–,–
